Reference: the supplement of paper PMC3334620
Over roughly 33,000 sequences, “E-score (-0.5 to 0.5)” has its median near -0.021; the highest 2% begin near 0.32. The list comes from a sample in which the highest values are over-represented; it also holds similar and randomly drawn sequences.

Target: T1, Zap1 (UniProt P47043)
T1 sequence: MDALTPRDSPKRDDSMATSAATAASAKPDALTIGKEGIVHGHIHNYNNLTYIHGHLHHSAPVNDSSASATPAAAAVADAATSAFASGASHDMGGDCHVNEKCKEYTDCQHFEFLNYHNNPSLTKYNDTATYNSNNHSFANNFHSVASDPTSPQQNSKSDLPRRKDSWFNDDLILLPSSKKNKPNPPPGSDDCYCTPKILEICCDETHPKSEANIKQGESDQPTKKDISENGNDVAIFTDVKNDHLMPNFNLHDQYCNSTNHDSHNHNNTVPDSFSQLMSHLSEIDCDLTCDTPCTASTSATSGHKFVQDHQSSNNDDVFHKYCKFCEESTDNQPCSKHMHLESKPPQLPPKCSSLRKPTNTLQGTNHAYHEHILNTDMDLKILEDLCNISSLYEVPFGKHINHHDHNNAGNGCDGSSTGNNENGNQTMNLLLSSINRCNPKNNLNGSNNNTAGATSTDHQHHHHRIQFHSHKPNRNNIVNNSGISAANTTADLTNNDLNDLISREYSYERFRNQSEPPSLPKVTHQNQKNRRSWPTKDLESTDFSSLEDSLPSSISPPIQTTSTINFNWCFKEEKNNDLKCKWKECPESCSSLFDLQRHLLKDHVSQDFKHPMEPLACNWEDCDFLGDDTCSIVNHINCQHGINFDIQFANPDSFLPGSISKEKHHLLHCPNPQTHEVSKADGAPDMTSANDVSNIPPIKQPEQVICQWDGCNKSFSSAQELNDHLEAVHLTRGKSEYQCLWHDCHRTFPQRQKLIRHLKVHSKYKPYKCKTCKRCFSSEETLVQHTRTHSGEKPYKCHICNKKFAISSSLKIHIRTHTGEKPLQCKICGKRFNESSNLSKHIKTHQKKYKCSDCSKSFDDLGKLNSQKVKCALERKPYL
Assay: PBM E-score (8-mer binding enrichment) (E-score (-0.5 to 0.5)); higher = stronger / more preferred TF binding
Conditions: protein concentration: 200 nM; construct: GST-full length
Protocol: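 Universal 'all 10-mer' protein binding microarrays (Agilent AMADID 015681) probed with GST-tagged S. cerevisiae TFs (full-length or DBD) made by in vitro transcription/translation (PURExpress), about 100-200 nM. Bound TF was detected with fluorescent anti-GST. Each ungapped 8-mer (which stands for itself and its reverse complement) is scored by the PBM enrichment score (E-score), a modified Wilcoxon-Mann-Whitney statistic from -0.5 to +0.5, computed with the Universal PBM Analysis Suite. Scale: above 0.35 generally sequence-specific binding.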

Sequence	PBM E-score
CTAGGTTC	0.0156
CAACCGTA	0.0143
GGGTAACA	0.334
AATAACAC	0.107
CTTAAGGA	0.119
ACCCCTCA	0.267
ACCCTAAT	0.407
ACTATAGT	0.197
GAAAGCGC	-0.115
GACCCTGC	0.283
CGGGTATA	0.317
CAGTACCC	0.313
AGGTTAGC	0.23
AGGGTCGC	0.364
GCAAGATA	0.0727
ACGACTCG	-0.134
CGTACCAA	-0.0153
CCCTCTCA	-0.23
CTAGGTAA	0.0356
ACCATTTG	0.221
ACCTATAT	0.356
ATTCTCTG	-0.159
CGCCGCGC	-0.0986
GAACCCAA	0.152
GATATATA	0.2

Sequence	PBM E-score
ATTTGCCG	-0.168
AACTAAAC	0.181
ACAAACTG	-0.16
AACCTTCA	0.368
AGAAGGTA	0.286
ACCCTTTG	0.345
AGAACCTA	0.0497
ACCCTCAG	0.325
AGCTCGAG	-0.0098
AAATGGGA	-0.0864
ACAACCCA	0.286
AAGTTGAT	-0.14
AACCCCTA	0.389
ACACTCGT	-0.0522
CCACTTTC	-0.101
CACCCTGC	0.331
CAGGTAAA	0.133
CGTCTAGC	-0.21
ACAACCGG	0.194
CGTTGGCC	-0.138
GTAACCAA	0.417
ATAACCGA	0.349
AAACCTAG	0.051
TAGTACCA	0.163
GAAGGAGA	-0.122

Sequence	PBM E-score
ACGTTACT	0.143
ACCTTGGC	0.106
AACCACCC	0.353
CCTTCACA	0.0885
ATGGTAAG	-0.124
ACAAACCC	0.0973
GAACCCTA	0.272
AAGGTAAC	0.432
CCCAAGGG	0.326
CAAAACCC	0.349
ACATACCC	0.347
ATGGGGTA	0.326
CGATCCAC	0.00013
AGCCCTGA	-0.131
CAGTGACG	-0.0109
AGCCTTAA	-0.0565
CCACAAAA	0.237
ATAACCGC	0.459
AAGTGCTA	-0.303
ACCCTGTC	0.193
GCAGATGC	-0.337
AGCTTGGG	-0.06
AACCCACC	0.343
AATTAACC	0.327
CGTGGTTC	0.185

Sequence	PBM E-score
GTATCCAA	0.0926
AATTCTAC	0.104
CTGGGTCA	0.143
GGAATCCA	-0.115
CCCCCTGA	-0.209
AATGTCTA	0.00891
AGCGGTTA	0.405
CCTCAGAA	-0.0154
ACGACCCG	0.0256
CGGTACCC	0.414
GCCATAAC	0.12
AAATAGCA	-0.171
ATCAACGC	-0.0956
ACCCTTGC	0.381
ATACCCTC	0.323
GGTCCTCA	0.0332
CGCGATGA	0.181
CAGTTAAG	0.0515
CGAATCGA	0.00445
ATAACCAC	0.46
CAGGTGTC	-0.0194
ACGAGAGT	-0.197
CTCGAAGA	0.0261
CATGCCAC	-0.227
ACGTTATC	-0.101

Sequence	PBM E-score
GATGGTAC	0.199
ATCTGCTG	-0.184
ACCCCAAA	0.337
TGAACACA	0.0543
CGTCAGTC	-0.206
AAACCATA	0.202
GCATACCA	-0.0787
ATAACCTG	0.412
CGTATCGA	-0.133
CCCCACCC	0.357
CAAAGGTA	0.267
AACCTCCT	0.158
ACAAGGGT	0.387
TGTTACAA	0.098
AAAGGTCG	0.323
CATTCTAG	-0.0521
CTACCCGC	0.244
AGCCTAAT	-0.212
AAGACCCA	0.142
GCGGGGTA	0.293
GAAACATC	-0.0445
GCAGGGGA	-0.177
GGAGGGTA	0.346
AGGGTATC	0.364
GCCAGGGA	-0.174

Sequence	PBM E-score
AACAGGGC	-0.0745
CCCTTTTA	0.0826
CCAGGGCA	-0.123
CTGTAACA	0.00661
CCTAACTA	0.135
AGATTTGC	-0.0426
AGGGGTAG	0.312
GTTACCAA	0.362
GCATACCC	0.344
CAGTACAG	0.091
GAAGGGTC	0.211
ACGGTCAA	0.177
AGGTCGTC	0.0799
GCCCTTTA	-0.0495
ATGGGGTC	0.284
CCAACAGG	0.0645
CCATGACG	0.0693
AATCGTCG	-0.21
ACCAAATC	0.0501
CGCACAAC	0.122
ACTAACCA	0.282
CACAGAGA	-0.0512
GTCGATGA	-0.149
AGCTAAAC	-0.144
CGTTATTA	0.114

Sequence	PBM E-score
GAACAAGC	-0.175
CGAGCGCC	-0.202
AGATATCT	0.0317
GCACCCTA	0.297
GACCTGAA	0.132
TGACCAAA	0.28
GCCCGCGC	-0.0387
AACCTGAT	0.177
GTGACGCA	0.0591
CTGGTTTC	0.124
CAAGTGAG	-0.196
CATAACTA	0.18
TAGGACGA	-0.113
GCGGTTCC	0.217
AAGTTGCT	-0.0577
CACAACCA	0.343
AACTGCGC	-0.0727
GCATAGGA	-0.135
CTGCGCAG	-0.325
GTGATGTA	0.013
ACTATCGC	-0.0428
CGCCCAGC	-0.209
AGTAACTG	-0.154
CCTTAAGG	0.411
ATCGGTTC	0.0913

Sequence	PBM E-score
GCATGGAA	-0.169
CGCCACTA	-0.111
ACCAGTTA	0.206
ACTGCGCA	-0.0699
GCGTACCC	0.106
CACCTTAG	0.245
ACCACAAA	0.35
TACCCCGA	0.34
ACCCTATC	0.276
AGTGTGAA	-0.13
TACCTTAA	0.296
TCGGGTCA	0.233
CCGTGACA	-0.136
GGTTATAA	0.471
CATAGCTA	-0.113
CATGGTGA	0.0149
AGGTTATC	0.463
TAGCCCTA	-0.0869
AGATAACC	0.435
GTAATCAA	0.146
AGCGCCAG	-0.256
CCTCTGAA	-0.072
GGTGGTAA	0.274
CATCCTCC	-0.176
CAGTACCG	0.104

Sequence	PBM E-score
AGGTTACG	0.459
ACCCTTTA	0.415
AAAGGGGG	-0.385
AGAGTCAG	-0.145
ACAAGGGC	-0.137
TCAACCAA	0.118
GCCCAACC	-0.0373
AGGTAAGA	0.125
TGTCATAA	0.184
AGCTGTCC	-0.225
CAACCGCA	0.106
GATACCAC	0.183
ATCCTTTA	0.092
AGGGTCCA	0.214
GCCCCACC	0.283
GTCAGAAC	0.0394
TTACACAA	0.21
AAAGGGTA	0.415
AAAACCAC	0.197
ACCCCGGC	0.119
ACCCTGCC	0.186
GTAGGGCA	-0.143
GAGGTAAA	0.199
